From PubChem BioAssay (NCI)
About 79,000 compounds went through this panel and 15% of them were active in at least one assay; those are over-represented in the sample as a whole. Activity calls are given as the source filed them. Cut-off read from the data, not from the text of the source: active = growth inhibition above about 70%; inactive = the rest.

Tests used:
[1] = NCI Yeast Anticancer Drug Screen. Data for the rad50 strain (AID 155);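 note: 0% = growth of vehicle-only cultures of the same strain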; settings: S. cerevisiae rad50 strain growth inhibition; at 50.0 µM; stronger effect = higher value
In short: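 Vehicle-treated cultures provide the reference for the growth inhibition reported for compound-exposed, repair-deficient yeast.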

[2] = NCI Yeast Anticancer Drug Screen. Data for the mec2-1 strain (AID 157); settings: S. cerevisiae mec2-1 strain, at 50.0 µM, stronger effect = higher value
In short: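 Vehicle-treated cultures served as reference for growth inhibition of compound-exposed mec2-1 yeast.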

[3] = NCI Yeast Anticancer Drug Screen. Data for the sgs1 mgt1 strain (AID 161);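 note: 0% = growth of cultures given vehicle only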; settings: S. cerevisiae sgs1 mgt1 strain, at 50.0 µM, stronger effect = higher value
In short: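 Inhibition of yeast growth, normalised to vehicle-treated controls, is reported for a strain bearing genetic alterations in DNA damage repair.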

[4] = NCI Yeast Anticancer Drug Screen. Data for the cln2 rad14 strain (AID 165);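 note: 0% = growth equal to vehicle treated cultures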; settings: S. cerevisiae cln2 rad14 strain, at 50.0 µM, stronger effect = higher value
In short: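 Each compound was tested on cln2 rad14 yeast. Inhibition of growth was calculated against vehicle-exposed controls.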

[5] = NCI Yeast Anticancer Drug Screen. Data for the bub3 strain (AID 167); settings: S. cerevisiae bub3 mutant strain, at 50.0 µM, stronger effect = higher value
In short: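 Mutant yeast screening strain plus compound; vehicle-treated cultures serve as the 0% inhibition reference.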

[6] = NCI Yeast Anticancer Drug Screen. Data for the mlh1 rad18 strain (AID 175); settings: S. cerevisiae mlh1 rad18 strain growth inhibition; at 50.0 µM; stronger effect = higher value
In short: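 Vehicle-treated cultures served as the reference for growth inhibition in a yeast strain carrying DNA damage repair alterations exposed to each compound.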

Measured: growth inhibition

Cc1ccc(Cl)nn1
inactive: [1] 10% | [2] -1.25% | [3] -2.55% | [4] -3.3% | [5] 12.9% | [6] 2.1%

Nc1cn[nH]c(=O)n1
inactive: [1] -3.6% | [2] 20.6% | [3] 2% | [4] 13.3% | [5] 10.4% | [6] 2.7%

Cc1c(-c2ccc(Cl)cc2)n[nH]c1-c1[nH]nc(-c2ccc(Cl)cc2)c1C
inactive: [1] -2.3% | [2] -1.95% | [3] -26.1% | [4] 3.75% | [5] -11.4% | [6] -1.9%

CCOC(=O)/C(=C\c1ccccc1)NC(=O)c1ccccc1
inactive: [1] 5.4% | [2] -2.75% | [3] -2.35% | [4] 7.3% | [5] 20% | [6] 4.85%

O=C(O)c1ccc2c(c1)Cc1ccccc1-2
inactive: [1] 30.5% | [2] 47.9% | [3] 51.3% | [4] 45.1% | [5] 35.6% | [6] 42%

Oc1cccc(C(c2ccccc2)c2ccccc2)c1
inactive: [1] -0.6% | [2] 0.3% | [3] -5.5% | [4] -11.1% | [5] -3.6% | [6] -3.95%

COc1ccccc1C1CCCCC1SCC(=O)O (stereo unspecified)
inactive: [1] 19.4% | [2] 11.7% | [3] 2.05% | [4] 9.35% | [5] 6.75% | [6] -18.4%

Cc1ccc(-c2c(N)nc(NC#N)nc2CCC(=O)Nc2ccccc2[N+](=O)[O-])cc1
inactive: [1] 1.9% | [2] 1.35% | [3] -14.6% | [4] 5.5% | [5] 3.7% | [6] 5.4%

Cc1c(O)cc(O)c(C)c1C
inactive: [1] -0.3% | [2] -23.3% | [3] -8.6% | [4] -2% | [5] 9.8% | [6] -8.65%

CCOC(=O)N1C(c2ccccc2)N(c2ccccc2)C(c2ccccc2)N1C(=O)OCC (stereo unspecified)
inactive: [1] 4.7% | [2] 4.65% | [3] 22.9% | [4] 3.3% | [5] -15.6% | [6] 14.8%

Cc1cc2c(=O)cc(-c3ccccc3Cl)oc2c(C(=O)O)c1C
inactive: [1] -3.1% | [2] -10.3% | [3] -4.45% | [4] 8.2% | [5] -2.75% | [6] -18.6%

COc1ccc(N=C2C(=Nc3ccc(OC)cc3)N(c3ccccc3[N+](=O)[O-])C(=S)N2c2ccc(OC)cc2)cc1
inactive: [1] 3.6% | [2] -24% | [3] 10.7% | [4] -49.5% | [5] -1.35% | [6] -10.9%

COc1ccc2[nH]cc(CN3CCC(CO)(c4ccccc4)CC3)c2c1
inactive: [1] 13.4% | [2] 1.2% | [3] -16.4% | [4] 6.9% | [5] 5.95% | [6] 3.55%

N=C1N=Nc2nc(C(C(=O)c3cccc([N+](=O)[O-])c3Cl)c3nc4n(c3O)C(=N)N=N4)c(O)n21 (stereo unspecified)
inactive: [1] -2.65% | [2] 0.7% | [3] 13.8% | [4] -23.5% | [5] -0.15% | [6] 2.8%

CC(=O)c1cccc(NC(=O)Oc2ccc(C(=O)OCc3ccccc3)cc2)c1
active: [1] 71.2% | [2] 88.9% | [3] 80.7% | [5] 92.2% | [6] 92.9%
inactive: [4] 42.8%

CCNc1nc2c(=O)n(C)c(=O)n(C)c2s1
inactive: [1] -31% | [2] -26.2% | [3] -4.05% | [4] -6.2% | [5] -10.6% | [6] -5.65%

O=[N+]([O-])c1ccc(N/N=C/C2CCCCCC2)c([N+](=O)[O-])c1
inactive: [1] 11.4% | [2] 13.6% | [3] -0.75% | [4] -147% | [5] -14.7% | [6] 4%

C[N+](C)(C)CC(=O)N/N=C(\C(=O)NC1=C(Cl)C(=O)c2ccccc2C1=O)C(C#N)c1csc(-c2ccc([N+](=O)[O-])cc2)n1 (stereo unspecified)
inactive: [1] 14.8% | [2] 26.6% | [3] -5.8% | [4] 17.6% | [5] 33.5% | [6] 19.9%

COc1ccccc1NC(=O)C1=C(C)NC(C)=C(C(=O)Nc2ccccc2OC)C1c1cccc2ccccc12
inactive: [1] 28.4% | [2] -2.35% | [3] -18.2% | [4] 29.4% | [5] 6.65% | [6] 0.5%

CCOc1ccc(-c2oc(/C=N/NS(=O)(=O)c3ccc(C)cc3)c([N+](=O)[O-])c2-c2ccc(OCC)cc2)cc1
inactive: [1] 59.7% | [2] 37.5% | [3] 64% | [4] 62.2% | [5] 44.6% | [6] 58.5%

Cc1ccc(S(=O)(=O)N2CCC(C(=O)O)(c3ccccc3)CC2)cc1
inactive: [1] -14.9% | [2] -0.9% | [3] -35.4% | [4] -88.5% | [5] -56.2% | [6] -9.45%

CC(C)(C)[Si](C)(C)OCC1OC(n2cnc3c(N)ncnc32)C(O)C1O (stereo unspecified)
inactive: [1] -12.4% | [2] -15.2% | [3] 4.85% | [4] -0.2% | [5] 3.5% | [6] -2.35%

COC(=O)CCC(=O)c1ccc2c(c1)CC1(C2)Cc2ccc3c(c2C1)CCCC3=O (stereo unspecified)
inactive: [1] -10.9% | [2] -27.1% | [3] -14.1% | [4] 5.9% | [5] -13.6% | [6] -4.25%

O=C(NCc1ccccc1)NC(c1ccccc1)(c1ccccc1)c1ccccc1
inactive: [1] 28.9% | [2] 14.2% | [3] 34.6% | [4] 11.8% | [5] -4.25% | [6] 30.9%

CN(C)CC(=O)N1CCc2c([nH]c3ccccc23)C1c1cccnc1 (stereo unspecified)
inactive: [1] -44.9% | [2] -10.2% | [3] 3.6% | [4] -3.1% | [5] -15.3% | [6] -16.9%

COc1cccc(C2c3cc4c(cc3OC(C)(OC)C2C)OCO4)c1 (stereo unspecified)
inactive: [1] 19.8% | [2] 22.8% | [3] 21.4% | [4] -83.6% | [5] 4.25% | [6] 15.8%

COC(=O)c1c2c(C)ccc(C)c2nc2c(C)ccc(C)c12
inactive: [1] -5.6% | [2] -41% | [3] -2.05% | [4] -15.3% | [5] 22.7% | [6] -41%

FC(F)(F)c1cc(-c2ccc(C3Nc4ccccc4-n4cccc43)o2)cc(C(F)(F)F)c1 (stereo unspecified)
inactive: [1] 11.7% | [2] -23.4% | [3] 24.2% | [4] 6.65% | [5] 25.4% | [6] 30.3%

Cc1c(C(=O)/C=C/c2ccc(N(C)C)cc2)c(=O)n(-c2ccccc2)n1C
inactive: [1] -7% | [2] -45.1% | [3] -36.1% | [4] -8.85% | [5] -29.7% | [6] -20.1%

CCOc1nc2ccc(N)cc2s1
inactive: [1] 19.6% | [2] -9.55% | [3] 3.25% | [4] -31.9% | [5] 11.4% | [6] -12.3%

Clc1nc(N2CCOCC2)nc(N2CCOCC2)n1
inactive: [1] -9.5% | [2] -21.1% | [3] -3.2% | [4] -32.1% | [5] 7.7% | [6] -5.65%

CC(=O)OCC1OC(n2c(C)c(C(C)=O)c(-c3ccc(Cl)cc3)c(C#N)c2=S)C(OC(C)=O)C(OC(C)=O)C1OC(C)=O (stereo unspecified)
inactive: [1] -37.9% | [2] -9.55% | [3] -2.1% | [4] 12.2% | [5] 9.15% | [6] -2.65%

C=C1CC(C)(Cn2cnc3c(N)ncnc32)OC1=O (stereo unspecified)
inactive: [1] 9% | [2] 10.6% | [3] 9.05% | [4] 20.1% | [5] 16.7% | [6] 21.1%

CCn1c(O)c(C=Nc2ccccc2)s/c1=N/Nc1nc(C)cs1
inactive: [1] -45.3% | [2] -55.2% | [3] -25% | [4] -14.1% | [5] -26.7% | [6] -27.5%

Cc1cc(C)c(Br)cc1C
inactive: [1] 4.9% | [2] 15% | [3] 5.8% | [4] 3.4% | [5] 3% | [6] -5.35%

CC(=O)Oc1cc(C)c(OC(C)=O)c(C)c1C
inactive: [1] -12.8% | [2] -27.4% | [3] -2.15% | [4] -9.3% | [5] 10.3% | [6] 6.3%

COc1ccc(N2C(=O)c3c(C)ccc(C)c3C2=O)cc1
inactive: [1] -23.8% | [2] 6.4% | [3] 19.9% | [4] -0.5% | [5] -3.5% | [6] 5.15%

CCCNC=O
inactive: [1] -6.8% | [2] -7.85% | [3] -13.8% | [4] -14.4% | [5] -5.1% | [6] -5%

CC12CCC(=O)C=C1CCC1C2CCC2(C)C1CCC2(O)C(=O)Cn1c(=O)cc[nH]c1=O (stereo unspecified)
inactive: [1] 10.3% | [2] 4.65% | [3] 1.5% | [4] 14.7% | [5] -2.7% | [6] 11.5%

NNC(=O)Nc1ccccc1
inactive: [1] 3.8% | [2] 5.55% | [3] -0.5% | [4] -13.6% | [5] -2.4% | [6] -3.15%

CC(C)OC(=O)c1ccc(=O)oc1
inactive: [1] 7.4% | [2] -5.85% | [3] -2.4% | [4] -8.75% | [5] -18.4% | [6] -5.15%
